The text below walks through data of PubChem BioAssay (NCATS).

Records with an inconclusive call do not appear. A call without a number means that no potency is given here. Unmarked numbers belong to inactive results. Activity calls are given as the source filed them. Calls come from the whole dose curve; as a rule, active = well fitted curve in the direction sought with a large enough effect; inconclusive = small, poorly fitted or top-dose-only effect, or another doubt; inactive = no such curve, though single readings can be large; an effect the other way counts as inactive or inconclusive.

In assay [1] the target is Calcium and integrin-binding protein 1 (Homo sapiens) (UniProt Q99828). Put plainly: Primary qHTS for Identification of Calcium Integrin Binding Protein 1 (CIB1) Competitor (AID 1508620). Note: potency is the fitted concentration of half-maximal effect. The procedure, abridged:
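Fluorescence polarization competition: GST-tagged CIB1 (1 uM final) preincubated with compound 15 min at room temperature, then FITC-labelled alphaIIb peptide (100 nM final) added. After 15 min at room temperature, polarization read at Ex 480/Em 540.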
Background: qHTS replaces the single test concentration by a dilution series.

For assay [2], the target named is N-terminal Xaa-Pro-Lys N-methyltransferase 1 (Homo sapiens) (UniProt Q9BV86). Put plainly: Confirmatory qHTS for Inhibitors of N-terminal methyltransferase 1 (NTMT1): MTaseGlo Assay (AID 1645874).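 Note: luminescence from SAH made as NTMT1 methylates SPKRIA peptide using SAM; series mostly up to about 100 µM; nearly all actives have a fitted effect of over 65% in size.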 The procedure, abridged: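 MTase-Glo luminescence measured SAH formed by 125 nM NTMT1 from 100 uM SAM and 1 uM SPKRIA peptide over 30 min at room temperature, following 15 min compound preincubation. Percent inhibition against no-enzyme and DMSO controls gave 4-parameter Hill fits.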
Sequence of N-terminal Xaa-Pro-Lys N-methyltransferase 1 (Homo sapiens) (Q9BV86 whole entry, looked up): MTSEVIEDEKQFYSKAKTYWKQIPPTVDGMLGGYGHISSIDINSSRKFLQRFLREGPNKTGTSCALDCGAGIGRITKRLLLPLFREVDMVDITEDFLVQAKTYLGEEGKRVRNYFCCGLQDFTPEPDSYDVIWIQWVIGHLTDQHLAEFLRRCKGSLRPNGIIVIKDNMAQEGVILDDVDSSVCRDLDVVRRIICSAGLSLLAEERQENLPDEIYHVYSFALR

Sequence of Calcium and integrin-binding protein 1 (Homo sapiens) (Q99828 whole entry, looked up): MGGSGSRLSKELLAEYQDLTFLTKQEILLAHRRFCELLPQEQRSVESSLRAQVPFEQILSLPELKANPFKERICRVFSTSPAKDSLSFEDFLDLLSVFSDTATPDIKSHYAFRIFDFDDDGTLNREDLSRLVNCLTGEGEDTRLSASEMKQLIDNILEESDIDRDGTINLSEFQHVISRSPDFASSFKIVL

For `N#Cc1nc(-c2cccc3ccccc23)oc1NCC#CCOC(=O)c1cccs1`, the Potency result in assay [1] is “inactive”. As for `CC(=O)Nc1sc2c(c1-c1nc3ccccc3s1)CCN(C1COC1)C2`, in assay [1], the Potency is 14.1 µM (active). On to `Cc1ccc(NC(=O)CN2C(=O)N/C(=C\c3cccn3-c3ccc(P(=O)(O)O)cc3)C2=O)cc1`, for which the Potency entry in assay [1] was “inactive”. Regarding `COC(=O)c1ccc2nc(NC3=NC(c4[nH]ncc4Cl)C4=C(CCCC4=O)N3)oc2c1` (configuration not stated), the Potency result in assay [1] was “inactive”.

Consider `COc1ccc(-c2nnc3n2N=C(c2ccc(OC)cc2OC)CS3)cc1`, for which, in assay [1], the Potency result is “inactive”. For `COc1cccc(NC(=S)N2CCN(c3ccc(C(F)(F)F)cc3[N+](=O)[O-])CC2)n1`, the Potency result in assay [1] was “inactive”. For the compound `Oc1ccc(COC2CCN(Cc3ccccc3)C2)c2cccnc12` (configuration not stated), in assay [1], the Potency result was “inactive”.

As to `CS(=O)(=O)Nc1cccc(-c2cc(F)c(S(=O)(=O)N3CCN(S(=O)(=O)c4ccc5c(c4)OCCO5)CC3)cc2F)c1`, in assay [1], the Potency result is “inactive”. Turning to `O=[N+]([O-])c1ccccc1S(=O)(=O)N1CCN(S(=O)(=O)c2ccc3c(c2)OCCO3)CC1`, in assay [1], the Potency result is “inactive”. In the case of `Cc1cccc(-c2csc(N3CCC(C(N)=O)CC3)n2)c1`, the Potency result in assay [1] was “inactive”.

On to `NC(=O)c1ccc(-c2noc(-c3cccc(Cl)c3)n2)cc1`, for which, in assay [1], the Potency result was “inactive”. Turning to `Cc1ccc(CNc2ncnc3ccc(-c4ccoc4C)cc23)o1`, the Potency result in assay [1] is “inactive”. As to `COc1ccc(C2Nc3ccccc3C(=O)N2Cc2ccccc2)cc1COc1ccc(C#N)cc1` (configuration not stated), the Potency entry in assay [1] was “inactive”. Take `Cc1ccc(OCCn2c(CCNC(=O)C3CCC3)nc3ccccc32)cc1`: the Potency result in assay [1] is “inactive”.

Regarding `Cc1cccc(CNc2ccc(S(=O)(=O)Nc3nccs3)cc2)c1O`, the Potency entry in assay [1] was “inactive”.

On to `Cc1cc(N[S+](=O)([O-])c2ccc(NC(=O)Cc3ccc(Cl)nc3)cc2)no1`, for which the Potency entry in assay [1] was “inactive”. On the same count and under the same terms, for `Cc1nc(CCN(C)c2ncnc3ccc(-c4ccc5c(c4)OCO5)cc23)cs1` the value was “inactive”. As to `CCOc1ccc(CCNC(=O)c2ccc(C3(C(F)(F)F)N=N3)cc2)cc1OCC`, in assay [1], the Potency result was “inactive”. In the case of `Cn1c2cc(Br)sc2c2cnn(Cc3ccccc3F)c(=O)c21`, the Potency result in assay [1] is “inactive”. Regarding `COc1ccc(C2Nc3ccccc3C(=O)N2C2CCCC2)cc1COc1ccc(NC(C)=O)cc1` (configuration not stated), the Potency result in assay [1] was “inactive”. On to `O=S(=O)(NCc1ccccc1F)c1ccc(O)c2ncccc12`, for which the Potency entry in assay [1] is “inactive”. For `O=C(O)c1cc(Br)c(O)c2ncccc12`, the Potency entry in assay [1] was “inactive”. On to `O=C(Nc1ccc(Cl)cc1)Nc1nnc(-c2ccncc2)s1`, for which the Potency entry in assay [1] was “inactive”. Same read-out and setting: for `CC(=O)Nc1ccc(OCc2cccc(-c3nc4ccccc4c(=O)n3Cc3ccco3)c2)cc1` the value was “inactive”. With `O=C(O)c1ccccc1-c1noc(-c2ccccc2F)n1`, the Potency result in assay [1] was “inactive”. As for `C#CCOc1ccc(-c2no[n+]([O-])c2C#N)cc1`, the Potency entry in assay [1] is “inactive”. The same measure, in the same setting: for `Cc1noc(C)c1-c1ccc2ncnc(NCC3CCCCN3C)c2c1` (configuration not stated) the value was “inactive”; for `O=C(OCC#CCSc1nnc(-c2cccc3ccccc23)o1)c1ccc(Br)cc1`, “inactive”.

In the case of `Cc1cccc(CNc2ccnc(-c3cccc(C(F)(F)F)c3)n2)c1`, the Potency result in assay [1] is “inactive”. Turning to `Cn1nnnc1Sc1ncnc2scc(-c3ccc(C#N)cc3)c12`, the Potency entry in assay [1] was “inactive”.

Turning to `O=C(OCC#CCSc1nnc(-c2cccc(F)c2)o1)c1ccc(F)cc1`, the Potency result in assay [1] is “inactive”. As for `CCN(Cc1sccc1C)c1ncnc2ccc(-c3ccc4c(c3)OCO4)cc12`, in assay [1], the Potency entry is “inactive”. For `COc1ccc(-c2csc(N3CCC(C(N)=O)CC3)n2)cc1OC`, the Potency result in assay [1] is “inactive”.

With `O=C(Nc1ccc2ccccc2c1)Nc1nnc(C2CCCCC2)s1`, in assay [1], the Potency result was “inactive”. With `O=C1CCc2cc(S(=O)(=O)Nc3cc(F)cc(Cl)c3)c(F)cc2N1`, in assay [1], the Potency entry is “inactive”. Consider `CCc1ccc2oc(=O)cc(CN3CCN(c4ccccc4F)CC3)c2c1`, for which the Potency result in assay [1] was “inactive”. Consider `O=C(Nc1ccc(-c2nc3ccccc3[nH]2)cc1)c1ccc2ncsc2c1`, for which, in assay [1], the Potency entry was “inactive”. As for `C=CCNc1oc(-c2cccs2)nc1C#N`, the Potency result in assay [1] is “inactive”.

Regarding `O=C(CN(Cc1cccc2ccccc12)C1CC1)Nc1ccc(N2CCOCC2)cc1`, in assay [1], the Potency entry was “inactive”. Same read-out and setting: the entry for `O=C(Nc1ccc(Cl)c(Cl)c1)Nc1cccc(-c2ccncc2)n1` is “inactive”. `COc1ccc(-c2nnc3n2N=C(c2c(OC)cccc2OC)CS3)cc1OC`: the Potency result in assay [1] and in assay [2] was “inactive” each time.
